Source: PubChem BioAssay (NCATS)
Unmarked numbers belong to inactive results. Records with an inconclusive call do not appear. A call without a number means that no potency is given here. Calls of active or inactive are those of the source. The call rests on the fitted dose curve; in most records, active means well fitted curve in the direction sought with a large enough effect; inconclusive means small, poorly fitted or top-dose-only effect, or another doubt; inactive means no such curve, though single readings can be large; an effect the other way counts as inactive or inconclusive.

What was measured:
[1] = Primary fluorescence-based thiol-reactive (MSTI) qHTS assay for identification of artifact compounds. (AID 1845221); further: nearly all actives have a fitted effect of over 65% in size; further: potency means the concentration at half of the fitted maximal effect
Procedure, shortened: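 In PBS pH 7.4 with 2% DMSO, each compound met 4 uM MSTI for one hour at ambient temperature, shielded from light, before fluorescence detection.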

[2] = tested on: Nanoluciferase (engineered Oplophorus gracilirostris luciferase); experiment: Primary Nanoluciferase (NLuc) qHTS assay for identification of artifact compounds. (AID 1845222)
Procedure, shortened: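 Diluted conditioned medium from NLuc-expressing S16 cells treated with compounds for 15 min at room temperature, then Nano-Glo substrate added; luminescence read after 5 min. Percent inhibition versus no-enzyme and DMSO controls fitted to 4-parameter Hill equation.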

[3] = Primary redox qHTS assay for identification of artifact compounds. (AID 1845223)
Procedure, shortened: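 Amplex Red (25 uM) and HRP (250 mU/mL) in HBSS, with compounds for 15 min, then 250 uM DTT for 30 min, room temperature, dark. Fluorescence 525/598 nm read; normalized to DMSO and 10 uM DA3003; Hill fit.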

[4] = Quantitative High-Throughput drug screen in 47 multiple myeloma cell lines against the NCATS MIPE library collection: Delta47_JCRB cell viability assay (AID 1918925; further: nearly all actives have a fitted effect of over 45% in size; further: potency means the concentration at half of the fitted maximal effect)
Procedure, shortened: (§1)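 Approved and investigational drugs from MIPE 4.0 were added by pin tool to 500 cells per well. After 48 hours at 37C, ATP-based CellTiter-Glo luminescence indicated remaining viability.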

[5] = Quantitative High-Throughput drug screen in 47 multiple myeloma cell lines against the NCATS MIPE library collection: EJM_DSMZ cell viability assay (AID 1918926; further: nearly all actives have a fitted effect of over 30% in size; further: potency means the concentration at half of the fitted maximal effect)
Procedure, shortened: as §1

[6] = Quantitative High-Throughput drug screen in 47 multiple myeloma cell lines against the NCATS MIPE library collection: ARP1_JJKsccF8 cell viability assay (AID 1918928; further: nearly all actives have a fitted effect of over 40% in size; further: potency means the concentration at half of the fitted maximal effect)
Procedure, shortened: (§2)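 Luminescence from CellTiter-Glo, taken after 5 min at room temperature, reports cellular ATP as viability. Cells (500 per well) had been treated 48 h at 37 °C with MIPE 4.0 compounds, scaled between DMSO and medium-only controls.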

[7] = Quantitative High-Throughput drug screen in 47 multiple myeloma cell lines against the NCATS MIPE library collection: ARD_JJKsccE7 cell viability assay (AID 1918929; further: potency means the concentration at half of the fitted maximal effect)
Procedure, shortened: as §1

[8] = Quantitative High-Throughput drug screen in 47 multiple myeloma cell lines against the NCATS MIPE library collection: Karpas620_DSMZ cell viability assay (AID 1918959); further: nearly all actives have a fitted effect of over 30% in size; further: potency means the concentration at half of the fitted maximal effect
Procedure, shortened: (§3)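 Inhibition of cell viability is measured here. Each line was plated at 500 cells per well, treated with MIPE 4.0 drugs, kept 48 hours at 37C, then assayed for ATP content by CellTiter-Glo luminescence.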

[9] = Quantitative High-Throughput drug screen in 47 multiple myeloma cell lines against the NCATS MIPE library collection: KMM1_JCRB cell viability assay (AID 1918960); further: nearly all actives have a fitted effect of over 30% in size; further: potency means the concentration at half of the fitted maximal effect
Procedure, shortened: as §2

[10] = Quantitative High-Throughput drug screen in 47 multiple myeloma cell lines against the NCATS MIPE library collection: KHM11_PLB cell viability assay (AID 1918962); further: nearly all actives have a fitted effect of over 35% in size; further: potency means the concentration at half of the fitted maximal effect
Procedure, shortened: as §3

[11] = Quantitative High-Throughput drug screen in 47 multiple myeloma cell lines against the NCATS MIPE library collection: JIM3_ECACC cell viability assay (AID 1918963; further: nearly all actives have a fitted effect of over 35% in size; further: potency means the concentration at half of the fitted maximal effect)
Procedure, shortened: as §3

[12] = Quantitative High-Throughput drug screen in 47 multiple myeloma cell lines against the NCATS MIPE library collection: INA6_PLB cell viability assay (AID 1918965; further: nearly all actives have a fitted effect of over 55% in size; further: potency means the concentration at half of the fitted maximal effect)
Procedure, shortened: (§4)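 qHTS of the MIPE 4.0 collection: 500 myeloma cells/well, 48 h drug exposure at 37C in 5% CO2, then CellTiter-Glo for 5 min at room temperature before luminescence reading.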

[13] = Quantitative High-Throughput drug screen in 47 multiple myeloma cell lines against the NCATS MIPE library collection: H1112_PLB cell viability assay (AID 1918967; further: nearly all actives have a fitted effect of over 30% in size; further: potency means the concentration at half of the fitted maximal effect)
Procedure, shortened: as §1

[14] = Quantitative High-Throughput drug screen in 47 multiple myeloma cell lines against the NCATS MIPE library collection: FR4_PLB cell viability assay (AID 1918924; further: nearly all actives have a fitted effect of over 35% in size; further: potency means the concentration at half of the fitted maximal effect)
Procedure, shortened: as §3

[15] = Quantitative High-Throughput drug screen in 47 multiple myeloma cell lines against the NCATS MIPE library collection: AMO1_DSMZ cell viability assay (AID 1918927; further: nearly all actives have a fitted effect of over 30% in size; further: potency means the concentration at half of the fitted maximal effect)
Procedure, shortened: as §1

[16] = Quantitative High-Throughput drug screen in 47 multiple myeloma cell lines against the NCATS MIPE library collection: JIM1_ECACC cell viability assay (AID 1918964; further: potency means the concentration at half of the fitted maximal effect)
Procedure, shortened: as §1

[17] = Quantitative High-Throughput drug screen in 47 multiple myeloma cell lines against the NCATS MIPE library collection: Karpas25_ECACC cell viability assay (AID 1918968; further: nearly all actives have a fitted effect of over 35% in size; further: potency means the concentration at half of the fitted maximal effect)
Procedure, shortened: as §1

[18] = Quantitative High-Throughput drug screen in 47 multiple myeloma cell lines against the NCATS MIPE library collection: KMS27_JCRB cell viability assay (AID 1918970); conditions: KMS27 myeloma cells, CellTiter-Glo ATP viability, 48 h; viability (% of DMSO): at 45.8 µM (top of the series); further: nearly all actives have a fitted effect of over 30% in size
Procedure, shortened: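 CellTiter-Glo luminescence after 48 h drug exposure at 37 °C; 500 cells/well, 1536-well format, pin-tool compound addition; DMSO = 100%, media-only = 0% viability.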

[19] = Quantitative High-Throughput drug screen in 47 multiple myeloma cell lines against the NCATS MIPE library collection: Karpas417_ECACC cell viability assay (AID 1918961); conditions: Karpas417 myeloma viability, CellTiter-Glo ATP luminescence, 48 h; viability (% of DMSO): at 45.8 µM (top of the series); further: potency means the concentration at half of the fitted maximal effect
Procedure, shortened: as §4

[20] = Quantitative High-Throughput drug screen in 47 multiple myeloma cell lines against the NCATS MIPE library collection: JJN3_DSMZ cell viability assay (AID 1918966; further: nearly all actives have a fitted effect of over 50% in size; further: potency means the concentration at half of the fitted maximal effect)
Procedure, shortened: as §1

| SMILES | Potency [1] | Potency [2] | outcome [3] | Potency [4] | Potency [5] | Potency [6] | Potency [7] | Potency [8] | Potency [9] | Potency [10] | Potency [11] | Potency [12] | Potency [13] | Potency [14] | Potency [15] | Potency [16] | Potency [17] | Potency [18] | Potency [19] | Potency [20] |
| --- | --- | --- | --- | --- | --- | --- | --- | --- | --- | --- | --- | --- | --- | --- | --- | --- | --- | --- | --- | --- |
| CC1=C(C(=O)Nc2cc3cn[nH]c3cc2F)C(c2ccc(C(F)(F)F)cc2)CC(=O)N1 (stereo unspecified) | inactive | inactive | inactive | inactive | inactive | inactive | inactive | inactive | inactive | inactive | inactive | 18.7 µM (active) | inactive | – | – | – | – | – | – | – |
| CN1c2ccccc2C(=O)N2CCc3c([nH]c4ccccc34)C21 (stereo unspecified) | inactive | inactive | inactive | – | inactive | – | – | inactive | inactive | – | 23.5 µM (active) | – | – | inactive | inactive | inactive | 23.5 µM (active) | inactive | – | – |
| CC(C)(OCc1nn(Cc2ccccc2)c2ccccc12)C(=O)O | inactive | inactive | inactive | inactive | 9.35 µM (active) | inactive | – | inactive | inactive | – | – | inactive | – | inactive | – | – | – | – | – | – |
| O=C(O)CCNc1cc(N2CCc3ccccc3CC2)nc(-c2ccccn2)n1 | inactive | inactive | inactive | – | – | – | inactive | – | – | – | – | 16.6 µM (active) | inactive | inactive | – | – | 16.6 µM (active) | – | inactive | – |
| Cc1csc(-c2nnc(Nc3ccc(Oc4ncccc4-c4ccnc(N)n4)cc3)c3ccccc23)c1 | inactive | inactive | inactive | 23.5 µM (active) | – | 5.26 µM (active) | 23.5 µM (active) | – | 14.8 µM (active) | – | – | – | – | 16.6 µM (active) | 2.96 µM (active) | – | – | – | – | 18.7 µM (active) |
| CC(=O)Nc1cccc(-n2c(=O)n(C3CC3)c(=O)c3c(Nc4ccc(I)cc4F)n(C)c(=O)c(C)c32)c1 | inactive | inactive | inactive | – | 0.0372 µM (active) | inactive | – | 0.0296 µM (active) | 0.0935 µM (active) | – | 0.187 µM (active) | 0.0418 µM (active) | 0.0469 µM (active) | 0.743 µM (active) | 1.18 µM (active) | – | 1.66 µM (active) | – | 0.0662 µM (active) | – |
| O=C(CO)N1CCC(c2[nH]nc(-c3ccc(Cl)cc3)c2-c2ccncn2)CC1 | inactive | inactive | inactive | inactive | inactive | inactive | – | inactive | inactive | – | inactive | 11.8 µM (active) | inactive | inactive | inactive | inactive | inactive | – | – | 1.66 µM (active) |
| CC1(C)CC(=O)c2c(C(F)(F)F)nn(-c3ccc(C(N)=O)c(NC4CCC(O)CC4)c3)c2C1 (stereo unspecified) | inactive | inactive | inactive | – | – | 0.132 µM (active) | inactive | – | inactive | – | 0.105 µM (active) | – | – | 0.059 µM (active) | – | – | – | inactive | – | 0.0662 µM (active) |
| COc1ccc(CCC(=O)Nc2nc3ccc(Cl)cc3s2)cc1OC | inactive | inactive | inactive | – | – | – | inactive | inactive | inactive | inactive | 14.8 µM (active) | – | – | inactive | – | – | – | inactive | – | inactive |
| CC(C)(O)CC(=O)NCCn1ccc2ncnc(Nc3ccc(Oc4cccc(C(F)(F)F)c4)c(Cl)c3)c21 | inactive | inactive | inactive | 18.7 µM (active) | – | – | – | 5.9 µM (active) | 5.26 µM (active) | – | 23.5 µM (active) | 29.6 µM (active) | – | 26.4 µM (active) | 16.6 µM (active) | – | 23.5 µM (active) | – | – | – |
| Nc1ncnc2c1c(-c1cccc(OCc3ccccc3)c1)cn2C1CC(CN2CCC2)C1 (stereo unspecified) | inactive | inactive | – | 0.372 µM (active) | – | – | 2.96 µM (active) | 2.96 µM (active) | 0.372 µM (active) | 16.6 µM (active) | 0.332 µM (active) | 20.9 µM (active) | – | 16.6 µM (active) | 14.8 µM (active) | 0.469 µM (active) | 1.18 µM (active) | – | – | 4.69 µM (active) |
| C=CC(=O)Nc1cccc(Sc2nc(Nc3ccc(N4CCN(C)CC4)cc3)ncc2Cl)c1 | 3.36 µM (active) | inactive | inactive | – | 18.7 µM (active) | – | – | – | – | – | – | – | – | – | – | – | – | – | – | 37.2 µM (active) |
| C[C@@]1(c2cc(-c3cncnc3)c(F)cc2F)CCSC(N)=N1 | inactive | inactive | inactive | inactive | – | inactive | – | 2.35 µM (active) | – | – | 23.5 µM (active) | – | – | – | 14.8 µM (active) | – | – | – | 0.0833 µM (active) | – |
| CC1(COc2ccc3c(c2)ncn3-c2ccc3cccc(N4CCC(N)CC4)c3n2)COC1 | inactive | inactive | – | – | – | – | 5.9 µM (active) | – | – | – | 0.0118 µM (active) | – | 0.0083 µM (active) | 1.48 µM (active) | – | – | – | – | 1.18 µM (active) | 0.418 µM (active) |
| Fc1ccc(CNc2ncnc3ccc(F)cc23)cc1 | inactive | inactive | inactive | – | 6.62 µM (active) | 6.62 µM (active) | 4.69 µM (active) | 5.9 µM (active) | 4.18 µM (active) | 8.33 µM (active) | 11.8 µM (active) | 8.33 µM (active) | 13.2 µM (active) | – | 7.43 µM (active) | – | 3.72 µM (active) | – | – | – |
